Source: PubChem BioAssay (EPA / NIEHS)
Active and inactive are the calls of the source. The calls were made as follows: active = hit-call score of the fitted dose curve at least 0.9, where 1 is the maximum; inactive = score below 0.9.

Experiments:
Conditions in all cases: mRNA level, 48 h; actives raise or lower the signal
[1] = read-out: MYC, MYC (gene 4609); assay: LTEA_HepaRG_MYC: Life Technologies and Expression Analysis (LTEA) Assay for MYC using HepaRG (AID 2283518)
In short: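 Expression changes were scored by TaqMan qRT-PCR with ACTB, GAPDH and POLR2A normalization. Cultures in serum-free induction medium received duplicate 8-point concentration series, highest 100 uM, for 48 h; DMSO (0.5%) served as baseline.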

[2] = read-out: matrix metalloproteinase-3 (MMP3), MMP3 (gene 4314); assay: LTEA_HepaRG_MMP3: Life Technologies and Expression Analysis (LTEA) Assay for matrix metalloproteinase-3 (MMP3) using HepaRG (AID 2283519)
In short: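 qRT-PCR read-out of MMP3 mRNA (normalised to three housekeeping genes) in HepaRG liver cells after 48 h chemical exposure; 8-point half-log series, top 100 uM, 0.5% DMSO vehicle. Bidirectional curve fitting against DMSO baseline.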

[3] = read-out: Paternally Expressed 10 (PEG10), PEG10 (gene 23089); assay: LTEA_HepaRG_PEG10: Life Technologies and Expression Analysis (LTEA) Assay for Paternally Expressed 10 (PEG10) using HepaRG (AID 2283520);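 as to AC50: differentiated HepaRG human liver cells in serum-free induction medium with 0.5% DMSO; PEG10 transcript by qRT-PCR normalised to ACTB GAPDH and POLR2A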
In short: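 After 48 h exposure of differentiated HepaRG cells (0.5% DMSO vehicle, eight concentrations up to 100 uM, duplicates), PEG10 mRNA was measured by TaqMan qRT-PCR. Values were normalised to endogenous control genes and analysed bidirectionally against vehicle.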

[4] = read-out: Protein phosphatase 2A (PPP2R4), PTPA (gene 5524); assay: LTEA_HepaRG_PPP2R4: Life Technologies and Expression Analysis (LTEA) Assay for Protein phosphatase 2A (PPP2R4) using HepaRG (AID 2283522)
In short: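 Using HepaRG cultures maintained in 0.5% DMSO, chemicals are tested 48 h at up to 100 uM in duplicate. Induction or suppression of PPP2R4 mRNA, measured by qRT-PCR, is fitted bidirectionally against the vehicle baseline.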

[5] = read-out: Phosphatase and tensin (PTEN), PTEN (gene 5728); assay: LTEA_HepaRG_PTEN: Life Technologies and Expression Analysis (LTEA) Assay for Phosphatase and tensin (PTEN) using HepaRG (AID 2283523)
In short: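 HepaRG, 48 h exposure, 8-pt half-log series from 100 uM top, 0.5% DMSO vehicle, duplicates. Readout: Fluidigm qRT-PCR of PTEN transcript; housekeeping normalization (ACTB, GAPDH, POLR2A). Gain or loss fitted relative to DMSO baseline.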

[6] = read-out: solute carrier (SLC22A1), SLC22A1 (gene 6580); assay: LTEA_HepaRG_SLC22A1: Life Technologies and Expression Analysis (LTEA) Assay for solute carrier (SLC22A1) using HepaRG (AID 2283524);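 as to AC50: differentiated human HepaRG liver cells in serum-free induction medium; TaqMan qRT-PCR normalized to ACTB GAPDH and POLR2A housekeeping genes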
In short: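 qRT-PCR readout (TaqMan, Fluidigm arrays) of SLC22A1 transcript, normalized to three housekeeping genes; bidirectional curve fit relative to 0.5% DMSO vehicle. Differentiated human HepaRG cells, 48 h chemical exposure, top concentration 100 uM, half-log steps, eight points.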

[7] = read-out: Pyruvate Dehydrogenase Kinase 4 (PDK4), PDK4 (gene 5166); assay: LTEA_HepaRG_PDK4: Life Technologies and Expression Analysis (LTEA) Assay for Pyruvate Dehydrogenase Kinase 4 (PDK4) using HepaRG (AID 2283525)
In short: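 HepaRG (human liver line), 48 h chemical exposure, 8-pt half-log CRC top 100 uM, 0.5% DMSO vehicle, duplicates. Readout: TaqMan qRT-PCR of PDK4 mRNA, housekeeping-normalized; gain/loss fit relative to DMSO baseline.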

[8] = read-out: NAD(P)H dehydrogenase [quinone] 1 (NQO1), NQO1 (gene 1728); assay: LTEA_HepaRG_NQO1: Life Technologies and Expression Analysis (LTEA) Assay for NAD(P)H dehydrogenase [quinone] 1 (NQO1) using HepaRG (AID 2283526)
In short: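 In this assay, gene expression is read by qRT-PCR after 48 h exposure of HepaRG cells to eight concentrations (max 100 uM, half-log) in 0.5% DMSO. Each chemical runs in duplicate, and activity is scored relative to vehicle.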

[9] = read-out: Nuclear factor erythroid 2-related factor 2 (Homo sapiens) (UniProt Q16236); assay: LTEA_HepaRG_NFE2L2: Life Technologies and Expression Analysis (LTEA) Assay for Nuclear factor erythroid 2-related factor 2 (NFE2L2) Transcription Factor using HepaRG (AID 2283527)
In short: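 HepaRG, 48 h dosing, 8-pt half-log series from 100 uM in 0.5% DMSO, duplicates. Read-out: NFE2L2 mRNA by qRT-PCR (ACTB/GAPDH/POLR2A normalization). Bidirectional curve fit vs DMSO baseline.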

[10] = read-out: Nuclear factor NF-kappa-B p105 subunit (Homo sapiens) (UniProt P19838); assay: LTEA_HepaRG_NFKB1: Life Technologies and Expression Analysis (LTEA) Assay for Nuclear Factor Kappa B Subunit 1 (NFKB1) using HepaRG (AID 2283521)
In short: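 HepaRG, 48 h exposure; 8-pt half-log series from 100 uM in 0.5% DMSO; duplicates. Readout: NFKB1 mRNA by qRT-PCR (Fluidigm arrays), housekeeping-normalized. Gain/loss fit vs DMSO baseline.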

Measured: AC50

Sequence of Nuclear factor erythroid 2-related factor 2 (Homo sapiens) (Q16236 whole entry, looked up): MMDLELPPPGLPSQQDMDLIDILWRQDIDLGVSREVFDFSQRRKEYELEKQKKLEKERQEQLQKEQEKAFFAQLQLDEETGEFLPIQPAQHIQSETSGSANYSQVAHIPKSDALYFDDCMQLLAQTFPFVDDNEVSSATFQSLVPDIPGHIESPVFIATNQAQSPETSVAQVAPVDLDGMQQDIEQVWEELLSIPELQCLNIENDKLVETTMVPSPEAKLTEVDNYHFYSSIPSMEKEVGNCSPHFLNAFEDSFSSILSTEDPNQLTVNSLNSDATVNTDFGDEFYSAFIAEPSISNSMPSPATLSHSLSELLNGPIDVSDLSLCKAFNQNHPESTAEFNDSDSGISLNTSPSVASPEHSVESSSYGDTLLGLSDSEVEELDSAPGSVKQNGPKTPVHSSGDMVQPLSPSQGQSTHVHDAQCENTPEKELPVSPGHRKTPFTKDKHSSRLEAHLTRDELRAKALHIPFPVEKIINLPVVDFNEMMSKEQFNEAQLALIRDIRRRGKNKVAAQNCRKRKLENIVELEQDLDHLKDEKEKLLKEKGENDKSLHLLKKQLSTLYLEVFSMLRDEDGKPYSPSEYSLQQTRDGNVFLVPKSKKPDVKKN
Sequence of Nuclear factor NF-kappa-B p105 subunit (Homo sapiens) (P19838 whole entry, looked up): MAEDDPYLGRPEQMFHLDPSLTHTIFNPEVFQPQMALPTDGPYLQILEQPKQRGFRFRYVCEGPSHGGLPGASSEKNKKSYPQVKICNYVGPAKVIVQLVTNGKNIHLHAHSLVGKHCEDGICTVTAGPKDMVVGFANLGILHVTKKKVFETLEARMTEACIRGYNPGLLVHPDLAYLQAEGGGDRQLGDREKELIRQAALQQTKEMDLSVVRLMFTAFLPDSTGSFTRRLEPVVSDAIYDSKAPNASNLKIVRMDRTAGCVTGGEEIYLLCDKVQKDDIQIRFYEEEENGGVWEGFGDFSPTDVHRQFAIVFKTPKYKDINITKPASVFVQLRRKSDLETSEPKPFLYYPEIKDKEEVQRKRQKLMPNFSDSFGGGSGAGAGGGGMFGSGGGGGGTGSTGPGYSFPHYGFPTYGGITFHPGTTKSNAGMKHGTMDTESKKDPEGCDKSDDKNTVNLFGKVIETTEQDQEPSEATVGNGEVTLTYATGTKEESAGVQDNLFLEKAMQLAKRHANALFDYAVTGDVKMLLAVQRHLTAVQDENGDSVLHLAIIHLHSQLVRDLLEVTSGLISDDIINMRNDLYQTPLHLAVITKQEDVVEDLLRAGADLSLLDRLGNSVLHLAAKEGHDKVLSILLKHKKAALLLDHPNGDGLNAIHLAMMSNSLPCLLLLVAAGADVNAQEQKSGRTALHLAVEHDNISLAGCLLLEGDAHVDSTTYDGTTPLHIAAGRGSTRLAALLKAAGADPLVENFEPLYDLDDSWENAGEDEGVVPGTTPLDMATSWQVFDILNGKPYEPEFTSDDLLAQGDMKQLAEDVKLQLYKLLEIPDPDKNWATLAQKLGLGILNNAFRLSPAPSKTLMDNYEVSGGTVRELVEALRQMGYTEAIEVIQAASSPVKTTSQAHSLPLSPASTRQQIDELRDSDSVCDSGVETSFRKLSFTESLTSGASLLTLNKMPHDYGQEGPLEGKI

O=c1[nH]cc(F)c(=O)[nH]1
inactive: [1] | [2] | [3] | [5] | [8] | [9]
active: [4] 51 µM | [6] 51 µM | [7] 76 µM

CCc1c(C(=O)NN2CCCCC2)nn(-c2ccc(Cl)cc2Cl)c1-c1ccc(Br)cc1
active: [1] 50 µM | [3] 29.3 µM | [10] 74.8 µM | [6] 40.4 µM | [7] 22.1 µM | [8] 80.1 µM | [9] 72.4 µM
inactive: [4] | [5]

CCCCN(CCCC)CCCC
inactive: [1] | [3] | [10] | [4] | [5] | [6] | [7] | [8] | [9]

O=C(OCCCCCOC(=O)c1ccccc1)c1ccccc1
active: [1] 2.26 µM | [2] 2.23 µM | [10] 2.08 µM | [4] 2.43 µM | [5] 1.85 µM | [7] 0.309 µM | [8] 1.8 µM | [9] 0.145 µM
inactive: [3]

COCCOC[C@H](CC1(C(=O)NC2CCC(C(=O)O)CC2)CCCC1)C(=O)Oc1ccc2c(c1)CCC2 (stereo partly drawn)
inactive: [1] | [2] | [3] | [4] | [5] | [6] | [7] | [8] | [9]

Cc1ccc(C)c(O)c1C
inactive: [1] | [3] | [10] | [4] | [5] | [6] | [7] | [8] | [9]

CCCCCCCCCCCCCCCC
inactive: [1] | [2] | [3] | [4] | [5] | [6] | [7] | [8] | [9]

Clc1cc(Cl)c(Cl)cc1Cl
inactive: [1] | [2] | [3] | [10] | [4] | [5] | [7] | [8] | [9]

C1CCC(SSC2CCCCC2)CC1
inactive: [1] | [3] | [10] | [4] | [5] | [6] | [7] | [8] | [9]

COc1ccc2c(c1)c(CC(=O)O)c(C)n2C(=O)c1ccc(Cl)cc1
inactive: [1] | [2] | [3] | [4] | [5] | [6] | [7] | [8] | [9]

CNCc1cc(F)ccc1Oc1ccc(Cl)c(Cl)c1
inactive: [5] | [7] | [8] | [9]
active: [1] 78.9 µM | [3] 0.689 µM | [10] 86.3 µM | [4] 50 µM | [6] 86.5 µM

Cc1nc(C)nc(N2C[C@@H](C)N(c3ccnc([C@@H](C)O)n3)[C@@H](C)C2)n1
inactive: [1] | [3] | [10] | [4] | [5] | [7] | [8] | [9]

Cc1cccc(C)c1O
inactive: [1] | [3] | [10] | [4] | [5] | [7] | [8] | [9]

CCCCC(CC)COC(=O)CC(C(=O)OCC(CC)CCCC)S(=O)(=O)O (stereo not drawn)
inactive: [2] | [10] | [7] | [8] | [9]
active: [1] 85 µM | [3] 89 µM | [4] 80.9 µM | [5] 80.9 µM

CCCCCCCCCCCC(=O)OC
inactive: [1] | [2] | [3] | [10] | [4] | [5] | [7] | [8] | [9]

FC(F)(F)C(F)(F)C(F)(F)C(F)(F)C(F)(F)C(F)(F)CCI
inactive: [1] | [3] | [4] | [5] | [6] | [7] | [8] | [9]

COc1cc(S(=O)(=O)O)c(C)cc1N=Nc1c(O)ccc2cc(S(=O)(=O)O)ccc12
inactive: [1] | [3] | [4] | [5] | [6] | [7] | [8] | [9]

CCCCc1ccc2c(n1)[C@@H](c1ccc(OC)cc1C[C@H](C)C(=O)O)[C@H](C(=O)O)[C@H]2c1ccc2c(c1)OCO2
inactive: [1] | [3] | [4] | [5] | [6] | [7] | [8] | [9]

C=CCc1ccc(O)c(OC)c1
inactive: [1] | [3] | [4] | [5] | [6] | [7] | [8] | [9]

NCCO
inactive: [1] | [3] | [4] | [5] | [7] | [8] | [9]

Cc1c(C(=O)O)c(O)cc2c1C(=O)c1c(O)c([C@@H]3O[C@H](CO)[C@@H](O)[C@H](O)[C@H]3O)c(O)c(O)c1C2=O
inactive: [1] | [3] | [4] | [5] | [6] | [7] | [8] | [9]

CCCCCCC(=O)OCC
inactive: [1] | [3] | [10] | [4] | [5] | [7] | [8] | [9]

O=C(O)Cc1ccccc1Nc1c(Cl)cccc1Cl
inactive: [1] | [3] | [4] | [5] | [7] | [8] | [9]

c1cc(-c2ccncc2)ccn1
inactive: [3] | [10] | [4] | [5] | [7] | [8] | [9]

C[C@]12C=CC(=O)C=C1CC[C@@H]1[C@@H]2C(=O)C[C@@]2(C)[C@H]1CC[C@]2(O)C(=O)CO
inactive: [3] | [10] | [4] | [5] | [7] | [8] | [9]

CCCCCCCCCCCCCCCCCC(=O)O
inactive: [1] | [3] | [10] | [4] | [5] | [8] | [9]

Cc1cccc([N+](=O)[O-])c1C
inactive: [1] | [3] | [10] | [4] | [5] | [7] | [8] | [9]

Cc1cccc(Nc2cc(Cl)nc(SCC(=O)O)n2)c1C
inactive: [1] | [3] | [10] | [4] | [5] | [8] | [9]

COC(=O)c1ccc(O)cc1
inactive: [1] | [3] | [10] | [4] | [5] | [7] | [8] | [9]

C[Si]1(C)O[Si](C)(C)O[Si](C)(C)O[Si](C)(C)O1
inactive: [1] | [3] | [10] | [4] | [5] | [7] | [8] | [9]

NS(=O)(=O)c1cc2c(cc1Cl)NCNS2(=O)=O
inactive: [1] | [3] | [4] | [5] | [7] | [8] | [9]

Cc1cc(NC(=O)C(=O)O)cc(C)c1Oc1ccc(O)c2c1CCC2
inactive: [1] | [3] | [4] | [5] | [8] | [9]
active: [7] 0.00353 µM

CC(=O)OCCOCCOCCOC(C)=O
inactive: [1] | [3] | [4] | [5] | [6] | [7] | [8] | [9]

Cc1ccc(C)c(C)c1
inactive: [1] | [3] | [10] | [4] | [5] | [7] | [8] | [9]

COc1cc(C=O)ccc1O
inactive: [1] | [3] | [10] | [4] | [5] | [7] | [8] | [9]

CCOC(=O)CCC(=O)OCC
active: [5] 81.2 µM
inactive: [1] | [3] | [4] | [6] | [7] | [8] | [9]

COc1ccc(S(=O)(=O)N2C(=O)[C@@](c3ccccc3OC)(N3C[C@H](O)C[C@H]3C(=O)N(C)C)c3cc(Cl)ccc32)c(OC)c1
active: [1] 76.5 µM | [3] 21.5 µM | [4] 32.4 µM | [5] 16.8 µM | [7] 13.9 µM | [8] 29.5 µM | [9] 83.2 µM

CCCCCCCCCCC
inactive: [1] | [3] | [10] | [4] | [5] | [7] | [8] | [9]

CC(=O)OC/C=C(\C)CCC=C(C)C
inactive: [1] | [3] | [4] | [5] | [7] | [8] | [9]

CC=Cc1ccc(O)c(OC)c1
inactive: [1] | [3] | [4] | [5] | [7] | [8] | [9]

CCCCCCCCCCCCCO
inactive: [1] | [3] | [4] | [5] | [6] | [7] | [8] | [9]

NC(=O)Cn1c(=O)cc(CCN2CCN(c3nccc4sccc34)CC2)c2ccc(F)cc21
active: [3] 50 µM
inactive: [1] | [10] | [4] | [5] | [7] | [8] | [9]

CC(CO)OC(C)CO (stereo not drawn) (tested in a mixture with another compound)
inactive: [1] | [3] | [10] | [4] | [5] | [7] | [8] | [9]

Cc1ccc(Cl)cc1
inactive: [1] | [3] | [4] | [6] | [7] | [8] | [9]
